Screens as filed in PubChem BioAssay.
C diff HTS = C. difficile growth inhibitors, primary screen, HTS. growth activity, negative = inhibition, % at 16 µg/mL (by protocol). Clostridium difficile clinical isolate growth, OD600, 24 h; hits give low values. 86,000 tested, 0.25% active. AID 1259249, 2017;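 active = mean growth activity at or below -80% and every replicate also at or below -80%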
Pf Dd2 growth = P. falciparum Dd2 growth inhibitors, primary screen, SYBR Green fluorescence, single dose replicates; activity change, % at 10 µM; 72 h; hits give low values; AID 1159554, 2015; 94,000 tested, 2.3% active; in the data active = activity change below about -80%
Large screens that a line does not name were inactive. Most compounds without a hit are left out; they make up all but 2.4% or so of the library.

C[C@@H]1CN([C@@H](C)CO)C(=O)c2cccc(NS(=O)(=O)c3ccc(Cl)cc3)c2O[C@@H]1CN(C)Cc1ccc(C(=O)Nc2ccccc2N)cc1	Pf Dd2 growth -92
Cc1cc(C(=O)Nc2cccc3c2O[C@H](CN(C)Cc2ccc(C(=O)Nc4ccccc4N)cc2)[C@@H](C)CN([C@@H](C)CO)C3=O)n(C)n1	Pf Dd2 growth -87
C[C@H](CO)N1C[C@H](C)[C@@H](CN(C)C(=O)C2CCC2)Oc2ncc(-c3cccc(C#N)c3)cc2C1=O	none
C[C@@H]1CCCCO[C@H](CN(C)C(=O)Nc2ccc(C(F)(F)F)cc2)[C@H](C)CN([C@@H](C)CO)C(=O)c2cc(NC(=O)Nc3ccc4c(c3)OCO4)ccc2O1	none
C[C@@H]1CCCCO[C@H](CN(C)C(=O)Nc2ccc(C(F)(F)F)cc2)[C@@H](C)CN([C@H](C)CO)C(=O)c2cc(NC(=O)Nc3ccc(F)cc3)ccc2O1	none
C[C@H](CO)N1C[C@H](C)[C@@H](CN(C)C(=O)Nc2ccccc2)OCCCC[C@H](C)Oc2ccc(NS(=O)(=O)c3ccccc3)cc2C1=O	none (no result: C diff HTS)
C[C@@H]1CCCCO[C@@H](CN(C)C(=O)C2CCCCC2)[C@@H](C)CN([C@@H](C)CO)C(=O)c2cc(NC(=O)Nc3ccc(C(F)(F)F)cc3)ccc2O1	Pf Dd2 growth inconclusive
COc1cccc(C#Cc2ccc3c(c2)O[C@H](CN(C)C(=O)c2ccccn2)[C@@H](C)CN([C@@H](C)CO)S3(=O)=O)c1	none
CCC(=O)N1[C@@H](CO)[C@@H]2c3ccccc3N(C(=O)c3cccc(OC)c3)C[C@@H]21	none
COc1ccc2c3c([nH]c2c1)[C@H](CO)N(C(=O)CN(C)C)CC31CN(CC2CCOCC2)C1	none
CC(C)NC(=O)Nc1ccc2c(c1)C(=O)N([C@H](C)CO)C[C@@H](C)[C@H](CN(C)Cc1ccc3c(c1)OCO3)O2	none
CO[C@H]1CN(C)C(=O)c2cc(NC(C)=O)ccc2OC[C@H](C)N(Cc2ccccn2)C[C@@H]1C	none
COCCNC(=O)C[C@@H]1CC[C@@H]2[C@H](COC[C@H](O)CN2C(=O)Nc2ccccc2OC)O1	none
CS(=O)(=O)N1CC(=O)N2[C@H](C1)[C@H](c1ccc(C#CCc3ccccc3)cc1)[C@@H]2CO	none
COc1ccc2c3c([nH]c2c1)[C@@H](CO)N(C(=O)Nc1ccc(F)cc1)CC31CCN(S(=O)(=O)c2ccc(C)cc2)CC1	none
C[C@H]1CCCCO[C@@H](CN(C)C(=O)C2CCCCC2)[C@@H](C)CN([C@@H](C)CO)C(=O)c2cc(NC(=O)NC3CCCCC3)ccc2O1	Pf Dd2 growth -82
C[C@@H]1CN([C@H](C)CO)C(=O)c2cccc(NS(=O)(=O)c3ccc(Cl)cc3)c2O[C@H]1CN(C)Cc1ccc(C(=O)Nc2ccccc2N)cc1	Pf Dd2 growth inconclusive
CCC(=O)N1CC[C@@H]2[C@H](CO)Nc3ccc(-c4ccccc4)cc3[C@@H]21	none
C[C@H]1CN([C@@H](C)CO)C(=O)c2c(c3ccccc3n2C)-c2ccccc2CO[C@@H]1CN(C)S(=O)(=O)c1cccc(F)c1	Pf Dd2 growth -88.3
C[C@H]1CN([C@@H](C)CO)C(=O)c2cccc(NC(=O)CCCCCC(=O)Nc3ccccc3N)c2O[C@@H]1CN(C)Cc1ccc(Oc2ccccc2)cc1	Pf Dd2 growth -81.6
C[C@@H]1CN([C@@H](C)CO)C(=O)c2cc(NC(=O)Nc3ccc(F)cc3)ccc2O[C@@H](C)CCCCO[C@@H]1CN(C)Cc1ccc2c(c1)OCO2	Pf Dd2 growth -83.0
C[C@@H]1CCCCO[C@@H](CN(C)C(=O)Nc2ccc(C(F)(F)F)cc2)[C@H](C)CN([C@@H](C)CO)C(=O)c2cc(NC(=O)C3CCCCC3)ccc2O1	none
CC(C)NC(=O)Nc1ccc2c(c1)C(=O)N(C)[C@H]1CC[C@@H](CC(=O)Nc3ccccc3)O[C@@H]1CO2	none
C[C@H](CO)N1C[C@H](C)[C@H](CN(C)C(=O)Cc2ccccn2)Oc2cc(C#Cc3ccccc3)ccc2S1(=O)=O	Pf Dd2 growth -85.1
CCc1nc(N2[C@@H](C#N)[C@H](c3ccccc3-c3ccccc3F)[C@@H]2CO)sc1C	none
CN(C)C(=O)c1cccc(-c2ccc3c(c2)[C@@H]2[C@@H](CCN2C(=O)Cc2ccncc2)[C@@H](CO)N3)c1	none
COc1ccc(S(=O)(=O)N(C)C[C@@H]2OCCCC[C@H](C)Oc3ccc(NC(=O)Nc4ccc(C(F)(F)F)cc4)cc3C(=O)N([C@@H](C)CO)C[C@@H]2C)cc1	none
CCCNC(=O)N1[C@@H](C#N)[C@H](c2ccccc2-c2ccccc2F)[C@@H]1CO	Pf Dd2 growth -89
C[C@@H]1CN([C@@H](C)CO)C(=O)c2cc(NC(=O)Nc3ccc(F)cc3)ccc2O[C@@H](C)CCCCO[C@@H]1CN(C)C(=O)C1CCCCC1	Pf Dd2 growth -85
